Survival data for 93 molecules are collected here from PubChem BioAssay AID463173 (ICCB-Longwood Screening Facility, Harvard Medical School, 2010).

Molecules are shown by their SMILES. About 4,300 (8.3%) of roughly 52,000 compounds were called active. No stated cut-off is given here; in the data, active means survival mostly below about 52% (no sharp cut-off); inactive means mostly above about 56%. The full list was thinned out, with actives kept by preference.

The test has as its system DeltatarO mutant. Kind of test: growth inhibition of S. aureus wild type versus tarO mutant, primary screen, teichoic acid synthesis inhibitors, RN4220, OD600 (AID 463173). The settings on record: OD600, 18 h, stronger effect = lower value, screened at 18.75 µg/mL (by protocol).
`O=C(CSc1nc(-c2ccccc2)no1)N1CCN(c2ccccc2)CC1`: the survival was 99% (inactive).

For the molecule `CC(=O)c1ccc(N2CCN(S(=O)(=O)c3ccc(-c4cc(C(F)(F)F)on4)s3)CC2)cc1`, the survival is 96% (inactive).

For `Cc1c(F)cccc1NC(=O)C1CCCN1S(=O)(=O)c1ccc(F)cc1` (stereo not drawn), the survival is 72% (inactive).

On to `O=C(NCc1ccc(Cl)cc1)c1cnc(N2CCCCC2)c2ccccc12`, for which the survival was 84% (inactive).

Turning to `CCC(=O)N(CCC(c1ccccc1)c1ccc2c(c1)OCO2)Cc1ccc(OC(C)C)cc1` (stereo not drawn), the survival is 0% (active).

Take `COc1ccc2oc(=O)c(C(=O)Nc3ccc(C(=O)O)cc3)cc2c1`: the survival was 136% (inactive).

For the molecule `Cc1cn2c(=O)cc(COC(=O)c3ccc(NC(=O)C(C)Oc4ccccc4)cc3)nc2s1` (stereo not drawn), the survival was 8% (active).

Consider `COc1ccc(OC)c(CCNC(=O)CCCn2c(=O)c3cccn3c3ccccc32)c1`, for which the survival was 77% (inactive).

As for `COc1ccc(CNCCC(c2ccccc2)c2ccc3c(c2)OCO3)cc1` (stereo not drawn), the survival is -14% (active).

As to `COC(C(=O)Nc1ccc2c(c1)OCCO2)c1ccccc1` (stereo not drawn), the survival is 87% (inactive).

As for `CCCC(O)=NS(=O)(=O)c1ccc(N=NN(C)C)cc1`, the survival was 94% (inactive).

For the molecule `Cc1cccc(OCC(=O)NC(Cc2c[nH]c3ccccc23)C(=O)O)c1C` (stereo not drawn), the survival is 48% (inactive).

In the case of `Cc1cccc(Cn2c(=O)n(-c3cc(C)cc(C)c3)c(=O)c3oc4ccccc4c32)c1`, the survival is 71% (inactive).

With `CCN1CCN(c2ccc(NS(=O)(=O)c3c(C)nc4sccn4c3=O)cc2Cl)CC1`, the survival is 108% (inactive).

For the molecule `O=C(Nc1cnn(Cc2ccc(Cl)cc2Cl)c1)c1noc2c1CCc1ccccc1-2`, the survival was 47% (active).

As for `Cc1ccc(CNC(=O)CN(c2cccc(C)c2C)S(=O)(=O)c2ccccc2)cc1`, the survival was 73% (inactive).

Take `Cc1ccc(CCNC(=O)Cn2nc(-c3ccc(C)cc3)ccc2=O)cc1`: the survival is 0% (active).

For the molecule `Cc1cccc(N2CCN(C(=O)Cn3c(-c4cccs4)cc4ccccc43)CC2)c1C`, the survival was 78% (inactive).

For the molecule `CCOc1cc(-c2nc(-c3ccc(-c4ccc(OC)cc4)nc3OC)no2)cc(OCC)c1OCC`, the survival was 75% (inactive).

As for `O=C(CN1C(=O)COc2ccc(Cl)cc21)Nc1ccc(F)cc1`, the survival is 67% (inactive).

For `CCN(CC)c1ccc(C=C2C(=O)OC3(CCCC3)OC2=O)cc1`, the survival was 83% (inactive).

Turning to `c1ccc(CN2CCN(c3ncnc4c3cnn4-c3ccccc3)CC2)cc1`, the survival is 69% (inactive).

Regarding `COc1ccc(CCNC(=O)CCn2c(=O)c3ccccc3n(Cc3ccccc3C)c2=O)cc1OC`, the survival is 86% (inactive).

With `COc1cc(-c2noc(CN3CCN(c4cccc(Cl)c4)CC3)n2)cc(OC)c1OC`, the survival was 77% (inactive).

Regarding `CCOc1ccc(CNC(=O)C(C)n2ncn3cccc3c2=O)cc1` (stereo not drawn), the survival is 69% (inactive).

In the case of `Cn1c(=O)n(C)c2cc(NS(=O)(=O)c3ccc(F)cc3)c(NCc3ccccc3)cc21`, the survival was 68% (inactive).

With `CCOC(=O)Cc1ccc(NC(=O)NCc2cccn2Cc2ccccc2)cc1`, the survival was -4% (active).

For `C=CCc1cccc2cc(C(=O)Nc3cccc(Cl)c3)c(=O)oc12`, the survival was 79% (inactive).

As for `O=C(Nc1ccccc1C(F)(F)F)N1CCOc2ccc(Cl)cc21`, the survival is 46% (inactive).

Turning to `COc1ccc(CNC(=O)CSCc2cnn(-c3ccccc3)c2-n2cccc2)cc1OC`, the survival was 106% (inactive).

For `CCCCNc1cc(N2CCN(C3CCCCC3)CC2)c2noc3c2c1C(=O)c1ccccc1-3`, the survival is -5% (active).

Take `Cc1cccc(CSc2ncc(Cl)c(C(=O)Nc3nnc(C)s3)n2)c1`: the survival is 73% (inactive).

As for `Cc1nn(-c2ccccc2)c(OC(=O)C(C)(C)C)c1Sc1ccccc1`, the survival was 62% (inactive).

For the molecule `O=C(Cn1cc(C(=O)c2cccs2)c2ccccc21)Nc1ccc(Br)cc1`, the survival was 127% (inactive).

As for `Cc1ccc2nc(-c3ccc(N4CCOCC4)cc3)c(Nc3ccccc3C)n2c1`, the survival is 71% (inactive).

As to `CN1CCc2nc3sc(C(=O)Nc4ccccc4C(F)(F)F)c(N)c3cc2C1`, the survival was 150% (inactive).

With `COC(=O)c1ccccc1NC(=O)C1CCCN(c2ncnc3onc(C)c23)C1` (stereo not drawn), the survival was 80% (inactive).

Regarding `O=C(CCn1c(=O)c2cccn2c2cccnc21)Nc1ccccc1Br`, the survival was 74% (inactive).

On to `Cc1ccc(N(CC(C)C)S(=O)(=O)c2nnc(NC(=O)c3ccco3)s2)cc1`, for which the survival is 44% (active).

Take `CCOC(=O)c1cc2c(ccn2-c2ccc(F)cc2)n1CC(=O)c1ccc2c(c1)OCCO2`: the survival was 100% (inactive).

For the molecule `CCOC(=O)c1c(C)[nH]c(C)c1S(=O)(=O)NCC(=O)N1CCN(c2ccccc2F)CC1`, the survival is 76% (inactive).

As to `Cc1ccc2ncc(C(=O)c3ccc(C)c(C)c3)c(S(=O)(=O)c3ccccc3)c2c1`, the survival is 70% (inactive).

For `COc1ccc(OC)c(CNC(=O)c2nn(C)c3c2CS(=O)(=O)c2ccccc2-3)c1`, the survival is 74% (inactive).

In the case of `COc1cc(C2c3c(-c4ccccc4O)n[nH]c3C(=O)N2CCO)ccc1OCc1ccccc1` (stereo not drawn), the survival is 77% (inactive).

For `COc1ccc(N(C(=O)c2ccc(C(C)(C)C)cc2)S(=O)(=O)c2ccc(Cl)cc2)cc1`, the survival was 81% (inactive).

Take `O=C(Nc1c(-c2ccccc2)nc2ccccn12)c1ccc(Br)cc1`: the survival is 31% (active).

For the molecule `Cc1ccc(-n2c3nc(=O)n(C)c(=O)c-3cc3ccccc32)c(C)c1`, the survival is 99% (inactive).

Regarding `COc1ccc(OC)c(C2CC(=O)Nc3c2c(=O)[nH]c2nc4ccccc4n32)c1` (stereo not drawn), the survival was 164% (inactive).

`CC(C)CCn1nnnc1CN1CCN(Cc2ccc3c(c2)OCO3)CC1`: the survival is 69% (inactive).

Consider `COc1ccc(Nc2cc(C)c3cc(NC(=O)c4cc(OC)cc(OC)c4)ccc3n2)cc1`, for which the survival was 94% (inactive).

`COc1cc(NC(=O)c2cc3c(s2)-c2ccccc2OC3)cc(OC)c1OC`: the survival was 55% (inactive).

For the molecule `CC(C)c1noc(-c2ccccc2OCC(=O)Nc2cccc([N+](=O)[O-])c2)n1`, the survival was 62% (inactive).

Regarding `COc1ccc(/C=C/c2nc(C#N)c(N3CCN(c4ccccc4)CC3)o2)cc1OC`, the survival is 88% (inactive).

Turning to `COc1ccc(-c2cc3nc(C)c(CCC(=O)Nc4cccc(C(F)(F)F)c4)c(C)n3n2)c(OC)c1`, the survival is 92% (inactive).

`O=C(Nc1nnc(S(=O)(=O)N2CCOCC2)s1)c1ccccc1F`: the survival is 86% (inactive).

As for `CCSc1nc2c([nH]c3ccccc32)c(=O)n1-c1ccc(OC)cc1`, the survival was 46% (active).

As for `COc1ccc(C)cc1NC(=O)c1cn(C)c(=O)c2cc(OC)c(OC)cc12`, the survival was 72% (inactive).

`Cc1oc2ccc(O)c(CN3CCN(C)CC3)c2c1C(=O)Nc1cccc(C(F)(F)F)c1`: the survival was 81% (inactive).

Consider `Cc1cccc(NC(=O)CCCn2c(C)c3cnn(-c4ccccc4)c(=O)c3c2C)c1C`, for which the survival was 71% (inactive).

`CCNc1nc(Oc2ccc(=O)n(-c3ccccc3)n2)nc(N(C)C)n1`: the survival was 84% (inactive).

Turning to `CCOC(=O)c1c(NC(=O)c2cc(=O)c3c(C)cc(C)cc3o2)sc(C)c1C`, the survival is 61% (inactive).

Regarding `COc1ccccc1NC(=O)CC(C)n1nc(C)cc1C` (stereo not drawn), the survival is 67% (inactive).

Regarding `CC(=O)Nc1ccc(N(C(=O)Cn2nnc3ccccc32)C(C(=O)NCc2ccccc2)c2ccc(C)cc2)cc1` (stereo not drawn), the survival is 38% (active).

In the case of `Cc1oc(-c2cccc(Br)c2)nc1CN1CCC(C(=O)NCCc2ccc(Cl)cc2)CC1`, the survival was 76% (inactive).

On to `CCCN(C(=O)c1cc2c(s1)-c1ccccc1SC2)c1ccccc1F`, for which the survival is 1% (active).

Take `N#Cc1c(C(F)(F)F)cc(=O)n2c1[nH]c1ccccc12`: the survival was 37% (active).

As to `CCc1nn2c(-c3ccco3)ccnc2c1-c1ccc(F)cc1`, the survival was 81% (inactive).

Regarding `CCc1ccc2oc(-c3ccc(C)c(NC(=O)/C=C/c4ccco4)c3)nc2c1`, the survival was 83% (inactive).

In the case of `CCOc1ccc(-n2c(SCC(=O)NCC3CCCO3)nc3c([nH]c4ccccc43)c2=O)cc1` (stereo not drawn), the survival is 74% (inactive).

Turning to `O=C(Nc1sc2c(c1C(=O)Nc1ccccc1Cl)CCCC2)c1ccccc1F`, the survival is 48% (active).

Consider `Cc1cc2oc(=O)cc(C)c2c2occ(-c3ccc(Cl)cc3)c12`, for which the survival was 72% (inactive).

Consider `COc1ccc(/C=C/C(=O)Nc2ccc3nc(N4CCCCC4)cc(C)c3c2)cc1OC`, for which the survival was 43% (active).

On to `COc1cc(C)ccc1OCCSc1nnc(-c2ccc(C)cc2)o1`, for which the survival is 55% (inactive).

`COc1ccccc1C(=O)Nc1ccccc1C(=O)OCc1cc(=O)n2ccsc2n1`: the survival was -5% (active).

For the molecule `CCCCCCn1c(/C=C/c2ccccc2)nc2ccccc21`, the survival was 1% (active).

As to `Cc1ccc(S(=O)(=O)N2CCN(Cc3ccc4c(c3)OCO4)CC2)cc1`, the survival is 70% (inactive).

Take `O=C(NCCc1csc(-c2ccc(F)cc2)n1)c1cccs1`: the survival was 72% (inactive).

As for `COc1ccc(-n2c(SCCC(C)C)nc3sc4c(c3c2=O)CC(C(C)C)OC4)cc1` (stereo not drawn), the survival was 30% (active).

Turning to `CCS(=O)(=O)N1CCc2cc(C(=O)Nc3ccc(C(=O)OC)cc3)ccc21`, the survival was 49% (inactive).

Turning to `Cc1nnc(SCC(=O)O)o1`, the survival is 75% (inactive).

In the case of `COc1ccc(CNC(=O)C2CCN(c3nc4ccccc4[nH]3)CC2)cc1OC`, the survival was 55% (inactive).

Turning to `CC(C)CCNC(=O)Nc1ccc2c(c1)N(C)C(=O)c1ccccc1S2`, the survival is 89% (inactive).

Turning to `Cc1oc2ncnc(N3CCOCC3)c2c1C(=O)NCCc1ccccc1`, the survival was 89% (inactive).

`CCOc1ccc(-c2nonc2NC(=O)c2oc3cc(C)c(C)cc3c2C)cc1OCC`: the survival is 43% (active).

With `CC1CCN(S(=O)(=O)c2ccc3c(ccn3CC(=O)NCc3ccc(N(C)C)cc3)c2)CC1`, the survival was 77% (inactive).

As for `COc1ccc(/C=C/C(=O)Nc2nc3n(n2)C(c2ccccc2)C=C(c2ccccc2)N3)cc1` (stereo not drawn), the survival is 70% (inactive).

Consider `CCc1ccccc1NS(=O)(=O)c1ccc2[nH]cc(C(=O)N(CC(C)C)CC(C)C)c(=O)c2c1`, for which the survival is 84% (inactive).

In the case of `COc1ccc2sc(N3C(=O)C4CC=C(C)CC4C3=O)nc2c1` (stereo not drawn), the survival was 103% (inactive).

For the molecule `Cc1cc(-c2ccc(C)c(S(=O)(=O)N(C(C)C)C3CCCCC3)c2)on1`, the survival is 88% (inactive).

Turning to `O=C(NCCCc1nc2ccccc2n1Cc1ccc(Cl)cc1)C1CCCCC1`, the survival was 64% (inactive).

For `COc1cccc2c1Oc1ncccc1N(c1ccc(C(=O)NCc3ccccc3C)s1)C2`, the survival was 84% (inactive).

Take `CCOc1ccccc1OCCCn1c(-c2ccc(Cl)cc2)nc2ccccc2c1=O`: the survival is 42% (inactive).

Take `COc1ccc(-c2nc(S(=O)(=O)c3ccc(Cl)cc3)c(N3CCCCCC3)o2)cc1`: the survival was 76% (inactive).
